Laboratory results reported in PubChem BioAssay (Tox21).
Records with an inconclusive call do not appear. Entries that show only a call come without a potency. The source made the active and inactive calls. The call rests on the fitted dose curve; in most records, active means well fitted cell-killing curve with a large enough effect in the repeat runs; inconclusive means weak or mixed curves, or effect the other way; inactive means flat fitted curve, though single readings scatter.

Assay: qHTS assay to identify small molecule agonists of the TGF-beta/Smad signaling pathway - cell viability counter screen (AID 1346829); further: nearly all actives have a fitted effect of over 45% in size; on activity change, negative = cytotoxicity: top concentration of the series differs between compounds
Settings: SBE-bla HEK293T viability, CellTiter-Glo luminescence, 5 h; series mostly up to 76.8 µM
From the text: National Center for Advancing Translational Sciences [NCATS]
NIH Chemical Genomics Center [NCGC]
U.S. Environmental Protection Agency [EPA]
National Institutes of Environmental Health Sciences [NIEHS]
National Toxicology Program [NTP]
U.S. Food and Drug Administration [FDA]
Transforming growth factor beta (TGF-beta) superfamily consists of a large number of structurally related dimeric proteins that act as hormones or local mediators in regulating a wide range of biological functions. This superfamily includes TGF-betas themselves, the bone morphogenetic proteins (BMPs) and the activins. These ligands induce oligomerization of serine/threonine receptor kinases and phosphorylate the cytoplasmic signaling molecules of Smad protein family. CellSensor SBE-bla HEK 293T cell line (Life Technologies, Carlsbad, CA), responsive to TGF-beta was used to screen Tox21 10K compound library for identification of agonists/antagonists of the Smad signaling pathway. This cell line contains a beta-lactamase reporter gene under control of the Smad binding element (SBE) stably integrated into HEK 293T cells. Also cytotoxicity of the compounds was tested in parallel by measuring the cell viability using CellTiter-Glo assay system in the same wells.
Tox21 Assay Protocol Summary:
SBE-bla HEK 293T cells were dispensed at 4,000/well in 6 uL of assay medium into black wall/clear-bottom 1536-well plates using a Multidrop Combi (ThermoFisher Scientific, Waltham, MA) dispenser. After the assay plates were incubated at 37 C and 5% CO2 for an overnight, 23 nL of compounds dissolved in DMSO, positive controls or DMSO only was transferred to the assay plate by a Pintool station (Kalypsys, San Diego, CA). The assay plates were incubated at 37 C and 5% CO2 for 5 hr. One uL of LiveBLAzer B/G FRET substrate (Life Technologies) was added using a Flying Reagent Dispenser (FRD, Aurora Discovery, San Diego, CA) and the plates were incubated at room temperature for 2 hr. Fluorescence intensity (405 nm excitation, 460 nm and 530 nm emissions) was measured using an Envision plate reader (PerkinElmer, Shelton, CT). For cytotoxicity read, 4 uL of CellTiter-Glo reagent (Promega Corporation, Madison, WI) was added to each well of the assay plates using FRD. After 30min incubation at room temperature, the luminescence intensity was measured using ViewLux plate reader (PerkinElmer).
Potency means the concentration at half of the fitted maximal effect.

SMILES	activity change, negative = cytotoxicity	Potency
CCC(=O)CC(C)CC (stereo not given)	3.15% [at 0.29 µM] (inactive)	
C/C=C/C(=O)C1=C(C)CCCC1(C)C		inactive
CCN(CC)CCNc1ccc(CO)c2sc3ccccc3c(=O)c12		inactive
CC1CCCCN1CCCOC(=O)c1ccc(OC2CCCCC2)cc1 (stereo not given)		inactive
CCOC(/C=C(\C)CCC=C(C)C)OCC		inactive
CCc1ccc(O)c(C(C)(C)C)c1		inactive
Cc1cccc(C)c1NC(=O)CN1CCN(CCCC(c2ccc(F)cc2)c2ccc(F)cc2)CC1		inactive
CCOC(=O)[C@@](C)(N)Cc1ccc(O)c(O)c1		inactive
COC(=O)CC#N		inactive
CC(C)(c1cc(Br)c(OCCO)c(Br)c1)c1cc(Br)c(OCCO)c(Br)c1		inactive
Cc1nc(Nc2ncc(C(=O)Nc3c(C)cccc3Cl)s2)cc(N2CCN(CCO)CC2)n1		inactive
COc1ccc2sc(C(=O)Nc3nnn[nH]3)c(OC(C)C)c2c1		inactive
S=P(N1CC1)(N1CC1)N1CC1		inactive
CCc1ccc(C)nc1		inactive
NCCCC(O)(P(=O)(O)O)P(=O)(O)O		inactive
O=S(=O)(O)CCCN1CCOCC1		inactive
CCCCCCCC(=O)OCC		inactive
COc1cc(C=C2CCC/C(=C\c3ccc(O)c(OC)c3)C2=O)ccc1O		inactive
CCCCCCCCCCCCCCCCCO	-0.289% [at 15.8 µM] (inactive)	
O[C@@H](c1cc(C(F)(F)F)nc2c(C(F)(F)F)cccc12)[C@H]1CCCCN1		inactive

SMILES	activity change, negative = cytotoxicity	Potency
O=CC1CC1		inactive
CCCCCCCCCC(=O)N(C)C		inactive
CCCCCCCCCCCC(=O)N(CC)CC		inactive
O=C(O)c1cccc(Cl)n1		inactive
Cc1oc(-c2ccccc2)nc1CCOc1ccc(C[C@H](Nc2ccccc2C(=O)c2ccccc2)C(=O)O)cc1		inactive
CCCCCCC(C)OC(=O)COc1nc(F)c(Cl)c(N)c1Cl (stereo not given)		inactive
C=CC(=C)CC/C=C(\C)CCC=C(C)C	1.59% [at 15.8 µM] (inactive)	
COc1cc(C(=O)NS(=O)(=O)c2ccccc2C)ccc1Cc1cn(C)c2ccc(NC(=O)OC3CCCC3)cc12		inactive
Clc1cc(Cl)c(-c2c(Cl)c(Cl)cc(Cl)c2Cl)cc1Cl		inactive
C=CC(C)C#N (stereo not given)		inactive
O=C(Nc1ccc(Cl)c(Cl)c1)c1cc(Cl)cc(Cl)c1O		6.92 µM (active)
O=C(Oc1ccccc1)c1cccc(C(=O)Oc2ccccc2)c1		inactive
CN1[C@@H]2CC[C@H]1CC(OC(=O)C(CO)c1ccccc1)C2 (stereo not given in full)		inactive
C[Si](C)(C)Cl		inactive
CCCCCCCC/C=C\CCCCCCCC(=O)N(C)CC(=O)O		inactive
Oc1ccc(-c2ccc(O)cc2)cc1		inactive
C=CC/C=C/C/C=C/C/C=C/C		inactive
Cc1ccc(O)cn1		inactive
CC(C(O)c1ccccc1)N(C)CCOC(c1ccccc1)c1ccccc1 (stereo not given)		inactive
CN1CCN(C2Cc3ccccc3Sc3ccc(Cl)cc32)CC1 (stereo not given)		inactive
